Reference: PubChem BioAssay AID720641 (ICCB-Longwood Screening Facility, Harvard Medical School, 2013)
About 900 (0.53%) of roughly 170,000 compounds were called active.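 Rule for the calls: active = relative growth at most 50% at the other temperature and 20+ points below 30 °C, or under 10% at both; inactive = the rest, inconclusive results apart.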 The entries come from a sample that favours actives as a whole.

Test: Staphylococcus aureus RN4220 growth blockers – two temperatures, LtaS inhibitor project, primary screen (AID 720641)
Settings: S. aureus RN4220 growth, OD600, 20 h, 42 °C, stronger effect = lower value

SMILES	relative growth	relative growth (measured here: growth at 30 °C) [%]
O=S(=O)(Cc1ccccc1)CC(O)COc1ccc(OC(F)(F)F)cc1 (configuration not stated)	102% (inactive)	85
CO[C@@H]1[C@@H](OC(N)=O)[C@H](O)[C@H](Oc2ccc3c(O)c(NC(=O)c4ccc(O)c(CC=C(C)C)c4)c(=O)oc3c2C)OC1(C)C	-0.38% (active)	0.14
CC(=O)Nc1ccc2nc3c(cc2c1)[nH]c1ccccc13	114% (inactive)	93.5
CCOC(=O)Nc1nc2c(ccc3ccccc32)s1	92.4% (inactive)	91.2
COC(=O)/C(C#N)=C(\NCc1ccc(Cl)cc1Cl)SC	99.2% (inactive)	99.3
CCn1nc(-c2cccs2)cc1C(=O)N(C)C	105% (inactive)	86.8
O=C(N/C=C/c1ccsc1)Nc1cc(C(F)(F)F)cc(C(F)(F)F)c1	-2.07% (active)	-0.58
Cc1ccc2nc(Nc3ccccc3)cc(C)c2c1	75.4% (inactive)	74.3
CN1CCN(c2nc(C34CC5CC(CC(C5)C3)C4)cs2)CC1	-0.89% (active)	-0.63
CCSc1ncc(Cl)c(C(=O)Nc2cc(C)ccc2C)n1	108% (inactive)	85.1
O=C(O)C1CCC(CNS(=O)(=O)c2ccc(Br)cc2)CC1 (configuration not stated)	108% (inactive)	96.5
CCn1c(SCc2c(C)noc2C)nc2cc(S(=O)(=O)N3CCOCC3)ccc21	63.8% (inactive)	94
CC(=O)Oc1cccc2c1C(=O)C=CC2=O	2.55% (active)	1.59
O=C(OCCN1CCCCC1)c1cccc(COc2ccc3ccccc3c2)c1	102% (inactive)	83
COc1cccc(OCCCN2CCNCC2)c1	107% (inactive)	91
CCN(Cc1ccccc1)C(=O)c1cc2sccc2n1Cc1ccccc1	108% (inactive)	88.4
CC(=O)OCC(=O)CC12CC3CC(CC(C3)C1)C2	83.3% (inactive)	93.7
CC(=O)Oc1ccc2occ(C(=O)c3cc4ccccc4o3)c2c1	89.3% (inactive)	86.2
CCOC(=O)c1cc2oc(C)cc2n1CCCN1C(=O)c2ccccc2C1=O	-0.65% (active)	-0.53
Cc1nc2ccccc2nc(C)c1=NOCC(=O)Nc1ccc(S(=O)(=O)N2CCOCC2)cc1	102% (inactive)	96.4
C1=CCC(/C=N/Nc2nc3ccccc3o2)CC1 (configuration not stated)	82% (inactive)	84.9
COc1ccc(OCCN2C(=O)c3ccccc3S2(=O)=O)cc1	102% (inactive)	95
CC(C)NC(=O)COc1ccc(-c2nn(C)c(=O)c3ccccc23)cc1	92.3% (inactive)	86.8

SMILES	relative growth	relative growth (measured here: growth at 30 °C) [%]
CC(C)(C)C(=O)OCC(=O)Nc1ccccc1	124% (inactive)	92.1
COCCCn1c(C)cc(C(=O)CSc2ncnc3ccccc23)c1C	136% (inactive)	92.1
Sc1ccc2ccccc2c1	82.2% (inactive)	91
CC(NC(=O)Nc1ccccc1)c1ccccc1 (configuration not stated)	76.7% (inactive)	91.3
O=C(CSc1nnc(-c2ccccc2)o1)N(CC1CCCO1)c1nc2ccccc2s1 (configuration not stated)	101% (inactive)	92.8
Cc1oc2c(F)c(F)c(F)c(F)c2c1S(=O)(=O)Nc1cccc(C(F)(F)F)c1	8.52% (active)	1.85
N#Cc1c(-c2ccco2)cc(C2CC2)nc1SCC(=O)c1ccc(Br)cc1	82.6% (inactive)	76.7
CC(=O)N1CC=C(c2ccc(O)cc2)CC1	37.5% (inactive)	31.2
CC1CC(C)CN(C(=O)C(C)n2sc3ccccc3c2=O)C1 (configuration not stated)	120% (inactive)	95.8
CCC(CC)NCc1ccc(OC)c(C)c1OC	74.7% (inactive)	81.6
O=C(c1ccco1)N1CCN(C(=O)c2cc3c(s2)CCCC3)CC1	96.3% (inactive)	87.5
COC(=O)c1ccc(C)c(NS(=O)(=O)c2ccc3c(c2)c(=O)sn3C)c1	0.12% (active)	0.2
CCOC(=O)c1cnc(SCSc2nc3ccccc3s2)nc1N	86.4% (inactive)	87
Cc1cc(NC(=O)c2cc3ccc4cccnc4c3[nH]2)no1	108% (inactive)	92.6
CC(C)(C)C(=O)CN1C(=O)c2ccccc2C1=O	129% (inactive)	89.2
COC(=O)C(N)c1ccccc1 (configuration not stated)	68.2% (inactive)	90.3
Oc1ccc(-n2cccc2)cc1	84.2% (inactive)	92.9
N#Cc1ccc(OCC(=O)N=Nc2[nH]c(N)c3ccccc23)cc1	104% (inactive)	101
COC(=O)c1ccc(NS(=O)(=O)c2cc(C(=O)OC)n(C)c2)cc1	106% (inactive)	88
CCOC(=O)c1oc2ccccc2c1N=Cc1c(O)n(CC)c(=S)n(CC)c1=O	99% (inactive)	93.3
COc1ccc(N=C2SCCCN2C(=O)C2CCCC2)cc1OC	94.4% (inactive)	86
COc1cc(/C=C/C(=O)OCC(N)=O)ccc1OCC#N	46.3% (active)	78.8
Cc1ccccc1-c1nc(CS(=O)(=O)CC(=O)NC(C)c2ccccc2)c(C)o1 (configuration not stated)	101% (inactive)	105
